A short description of assay [1]: optical density shifts of acrAB sulA E. coli – strain DRC41, OD650, 48 h, E. coli filamentation inducer project, primary screen (AID 1152).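 Further: E. coli MC1000 strain DRC41 lacking acrAB efflux pump and sulA.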 Conditions: higher = more signal, called active from +8 up or from −8 down.
Assay [2] in a line: probe aLefty1 binding on compound microarray – biochemical, small-molecule microarray, 635/667 nm fluorescence, primary screen (AID 1153).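 Further: score merges spot fluorescence with signal-to-noise ratio from the scanned slide images.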 Conditions: higher = more signal.
Assay [3] is described as follows: plasmodial surface anion channel blockers, osmotic lysis – cell-based, P. falciparum Indochina, OD700, 1 h, primary screen (AID 1154). Conditions: P. falciparum Indochina infected RBC osmotic lysis, higher = more signal, called active from +8 up or from −8 down.
The nature of assay [4]: plasmodial surface anion channel blockers, osmotic lysis – cell-based, P. falciparum Indochina, OD700, 2 h, primary screen (AID 1155).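 Further: lysis reports solute entry through the parasite surface anion channel PSAC.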 Particulars: P. falciparum Indochina infected erythrocytes, higher = more signal, called active from +8 up or from −8 down.
Assay [5] is described as follows: changes in parasitized red cell lysis, either direction – P. falciparum Indochina, OD700, 3 h, PSAC antagonist project, primary screen (AID 1156). Particulars: P. falciparum-infected erythrocytes, osmotic lysis, higher = more signal, called active from +8 up or from −8 down.
Assay [6] can be described thus: plasmodial surface anion channel blockers, osmotic lysis – cell-based, P. falciparum Indochina, OD700, 18 h, primary screen (AID 1157). Particulars: P. falciparum Indochina infected erythrocytes, osmotic lysis OD700, 18 h; higher = more signal, called active from +8 up or from −8 down.
Assay [7] can be described thus: S6 kinase pathway phospho-S6 level changes – cell-based, A549, cytoblot, luminescence, serum-stimulated, primary screen (AID 1158).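 Further: serum-stimulated A549 lung adenocarcinoma cells; signal is phosphorylated S6 detected by cytoblot immunostaining with HRP secondary.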 Particulars: 5 h, higher = more signal.
Assay [8] concerns the target NADPH oxidase 2 (Homo sapiens) (UniProt P04839). Put plainly: compounds shifting NOX2 Amplex Red fluorescence – cell-based, HEK293-NOX2, PMA-stimulated, NOX inhibitor project, primary screen (AID 1159). Further: test concentration not given here. Particulars: 45 min, higher = more signal, called active from +8 up or from −8 down.
For assay [9], the target named is NADPH oxidase 4 (Homo sapiens) (UniProt Q9NPH5). Put plainly: compounds shifting NOX4 Amplex Red fluorescence – cell-based, HEK293-NOX4, tetracycline-induced, NOX inhibitor project, primary screen (AID 1160). Conditions: HEK293-NOX4, Amplex Red H2O2 fluorescence, 45 min; higher = more signal, called active from +8 up or from −8 down.
NADPH oxidase 4 (Homo sapiens), sequence (Q9NPH5 whole entry, looked up): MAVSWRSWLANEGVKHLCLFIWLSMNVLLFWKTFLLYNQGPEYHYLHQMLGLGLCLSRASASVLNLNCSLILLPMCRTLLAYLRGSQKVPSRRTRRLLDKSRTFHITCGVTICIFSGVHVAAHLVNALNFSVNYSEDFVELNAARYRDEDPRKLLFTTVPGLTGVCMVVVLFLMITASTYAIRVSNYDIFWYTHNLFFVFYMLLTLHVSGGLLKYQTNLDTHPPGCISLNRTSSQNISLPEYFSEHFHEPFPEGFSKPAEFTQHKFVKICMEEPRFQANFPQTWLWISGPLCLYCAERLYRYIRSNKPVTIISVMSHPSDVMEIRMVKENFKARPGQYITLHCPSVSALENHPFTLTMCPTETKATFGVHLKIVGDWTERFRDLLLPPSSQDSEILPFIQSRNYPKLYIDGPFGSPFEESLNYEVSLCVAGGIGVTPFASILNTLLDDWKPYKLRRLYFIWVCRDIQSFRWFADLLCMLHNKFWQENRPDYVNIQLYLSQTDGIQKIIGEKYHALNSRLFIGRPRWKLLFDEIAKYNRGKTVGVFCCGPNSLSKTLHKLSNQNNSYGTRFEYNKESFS
Assay [10] has as its target NADPH oxidase 5 (Homo sapiens) (UniProt Q96PH1). Put plainly: compounds shifting NOX5 Amplex Red fluorescence – cell-based, HEK293-NOX5, NOX inhibitor project, primary screen (AID 1161). Conditions: HEK293-NOX5, ionomycin, 45 min, higher = more signal.

For 13 compounds, z-score and composite z-score results are on record in PubChem BioAssay.

The source made the active and inactive calls.

NADPH oxidase 2 (Homo sapiens), sequence (P04839 whole entry, looked up): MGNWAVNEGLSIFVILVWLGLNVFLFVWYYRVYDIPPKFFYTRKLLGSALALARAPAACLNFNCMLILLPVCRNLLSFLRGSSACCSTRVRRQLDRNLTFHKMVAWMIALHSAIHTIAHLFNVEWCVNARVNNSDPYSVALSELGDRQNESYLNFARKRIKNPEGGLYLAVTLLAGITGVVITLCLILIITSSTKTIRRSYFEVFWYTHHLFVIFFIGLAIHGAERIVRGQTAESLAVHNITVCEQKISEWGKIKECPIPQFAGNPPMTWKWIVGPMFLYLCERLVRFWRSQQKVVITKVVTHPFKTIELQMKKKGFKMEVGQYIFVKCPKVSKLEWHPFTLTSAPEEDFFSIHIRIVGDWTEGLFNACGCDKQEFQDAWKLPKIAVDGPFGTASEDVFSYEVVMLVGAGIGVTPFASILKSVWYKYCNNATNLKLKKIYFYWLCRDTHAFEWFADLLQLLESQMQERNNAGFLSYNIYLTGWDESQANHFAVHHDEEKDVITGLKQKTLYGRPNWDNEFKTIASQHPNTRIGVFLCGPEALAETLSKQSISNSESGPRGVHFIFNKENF
NADPH oxidase 5 (Homo sapiens), sequence (Q96PH1 whole entry, looked up): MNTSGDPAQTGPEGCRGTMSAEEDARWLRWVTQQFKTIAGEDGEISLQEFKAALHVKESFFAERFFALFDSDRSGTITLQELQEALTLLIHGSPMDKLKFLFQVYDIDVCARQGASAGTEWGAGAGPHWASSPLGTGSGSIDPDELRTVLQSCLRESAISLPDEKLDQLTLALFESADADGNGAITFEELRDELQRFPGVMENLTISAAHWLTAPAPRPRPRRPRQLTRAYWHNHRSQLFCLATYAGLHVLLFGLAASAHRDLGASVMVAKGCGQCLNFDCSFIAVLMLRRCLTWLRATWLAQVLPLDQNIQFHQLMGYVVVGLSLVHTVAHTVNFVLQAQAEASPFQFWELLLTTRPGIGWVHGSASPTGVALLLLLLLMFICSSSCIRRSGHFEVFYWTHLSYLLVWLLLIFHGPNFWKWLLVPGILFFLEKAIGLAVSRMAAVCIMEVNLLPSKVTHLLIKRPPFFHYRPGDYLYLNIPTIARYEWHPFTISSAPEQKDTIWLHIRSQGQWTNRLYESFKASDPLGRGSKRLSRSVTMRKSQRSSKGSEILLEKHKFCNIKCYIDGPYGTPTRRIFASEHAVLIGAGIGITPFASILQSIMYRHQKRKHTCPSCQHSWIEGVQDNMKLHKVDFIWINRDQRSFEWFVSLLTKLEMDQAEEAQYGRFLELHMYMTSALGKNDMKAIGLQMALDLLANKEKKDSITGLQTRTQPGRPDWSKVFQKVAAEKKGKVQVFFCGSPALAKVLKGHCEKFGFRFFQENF

`CCCCC(=C=CC[C@H](O)c1ccccc1OCCO)CCO`: the z-score in assay [1] was -0.0046 (inactive); in [3], 4.53 (inactive); in [4] it was 0.626 (inactive); in assay [5] it was -0.0542 (inactive); in [6], 0.331 (inactive); in assay [7] it was -0.401. Further, the z-score was -0.732 (inactive) in [8], -0.145 (inactive) in assay [9] and -1.55 in [10]. The composite z-score in assay [2] was -0.245.

In the case of `O=C1NC(=O)C2C1C=CC(C(O)c1ccc(F)cc1)N2Nc1ccc(Cl)cc1Cl` (stereo not given), the z-score is -1.89 (inactive) in assay [1]; 3.43 (inactive) in assay [3]; 0.615 (inactive) in assay [4]; -0.695 (inactive) in [5]; 1.22 (inactive) in [6]; 0.0765 in assay [7]. Further, the z-score in assay [8] is -0.018 (inactive); in assay [9] it was -5.68 (inactive); in assay [10], -3.23. The composite z-score in assay [2] is -0.017.

Take `C=CC[C@]1(C(=O)NCC(O)CO)N=C(c2ccc(OCCCO)cc2)O[C@H]1c1ccccc1CN=[N+]=[N-]` (stereo not given in full): the z-score was 0.0715 (inactive) in assay [1]; 15.7 (active) in [3]; 1.44 (inactive) in assay [4]; 4.83 (inactive) in assay [5]; 0.839 (inactive) in assay [6]; -0.99 in assay [7]. The z-score in assay [8] is 0.871 (inactive); in assay [9], 0.0808 (inactive); in [10] it was -0.704. The composite z-score in assay [2] was 0.104.

`CCOC(=O)C[C@H]1[C@H](OC(=O)c2ccc(-c3ccccc3)cc2)[C@@H](NC(=O)C2CCCCC2)c2cc(OCCCO)ccc2N1C(=O)Cc1ccc(OC)cc1`: the z-score in [1] is -0.815 (inactive); in [3], 2.23 (inactive); in assay [4] it was 0.166 (inactive); in [5], -0.816 (inactive); in assay [6], 0.0141 (inactive); in assay [7], 0.571. In addition, the z-score is -0.289 (inactive) in assay [8], 1.21 (inactive) in [9] and 0.732 in assay [10]. For the same compound, the composite z-score in assay [2] is 0.0315.

For the compound `CCOC(=O)C[C@H]1[C@H](OC(=O)c2cc3ccccc3oc2=O)[C@@H](NC(=O)c2ccc(-c3ccccc3)cc2)c2cc(OCCCO)ccc2N1C(=O)Cc1ccc(OC)cc1`, the z-score is -0.601 (inactive) in assay [1]; 20.3 (active) in [3]; 5.12 (inactive) in assay [4]; 0.557 (inactive) in assay [5]; 1.04 (inactive) in [6]; -0.192 in assay [7]. The z-score is 1.38 (inactive) in assay [8], 1.08 (inactive) in assay [9] and 1.23 in [10]. The compound further returned a composite z-score in assay [2] of -0.0162.

As to `CCc1cccc(NC(=O)O[C@H]2[C@H](OC(=O)Nc3ccccc3-c3ccccc3)[C@H](OC(=O)Nc3ccccc3-c3ccccc3)[C@@H](OC)O[C@@H]2CO)c1`, the z-score in assay [1] was -1.98 (inactive); in [3] it was 3.88 (inactive); in [4], 1.84 (inactive); in assay [5] it was 0.17 (inactive); in [6], 1.77 (inactive); in assay [7], 0.371. The z-score in [8] is -3.06 (inactive); in assay [9], -0.477 (inactive); in assay [10] it was -1.01. Moreover, the composite z-score in assay [2] worked out at 0.0442.

Turning to `COCCOC(=O)N1C(=O)[C@@]2(c3cc(C#CCCO)ccc31)[C@H](C(=O)N1CCN(c3ncccn3)CC1)[C@H]1C(=O)O[C@H](c3ccccc3)[C@H](c3ccccc3)N1[C@@H]2c1ccc(OCCO)cc1`, the z-score was -0.862 (inactive) in [1]; 11.4 (active) in assay [3]; 3.12 (inactive) in assay [4]; 0.72 (inactive) in assay [5]; 1.39 (inactive) in assay [6]; -0.633 in [7]. Besides, the z-score in assay [8] was 1.45 (inactive); in [9], 0.709 (inactive); in assay [10], 1.21. In assay [2], this compound returned a composite z-score of 0.197.

`CC[C@@H]1C=C(C(=O)O)[C@H](c2cccc(Cl)c2)N1S(=O)(=O)c1ccc(C)cc1`: the z-score in assay [1] was -1.23 (inactive); in assay [3] it was 0.522 (inactive); in assay [4], 0.229 (inactive); in [5], -0.0699 (inactive); in assay [6] it was 0.29 (inactive); in [7] it was -0.861. Besides, the z-score in assay [8] was 0.416 (inactive); in assay [9], 0.185 (inactive); in [10], 0.272. In [2], the composite z-score was 0.0043.

For `CC(C)C[C@@H]1NC(=O)[C@@H]2C[C@H](C(=O)NCCCCCNC(=O)CS)[C@H](c3ccc(O)cc3)N2C1=O`, the z-score in [1] was 2.03 (inactive); in assay [3] it was 0.625 (inactive); in [4], -0.37 (inactive); in assay [5] it was 0.768 (inactive); in assay [6], -0.73 (inactive); in assay [7], 2.48. For the same compound, the z-score in [8] was -1.18 (inactive); in [9] it was -1.35 (inactive); in assay [10], -3.05. In assay [2], this compound registered a composite z-score of 0.165.

For the compound `CS(=O)(=O)CCOC(=O)C1=CC(CCCO)=CC(C2CC2)N(Cc2sc3ccccc3c2Cl)C=C1C(=O)OCCS(C)(=O)=O` (stereo not given), the z-score in assay [1] is -0.406 (inactive); in [3], 12.8 (active); in assay [4], 2.13 (inactive); in assay [5], 0.978 (inactive); in assay [6] it was 1.41 (inactive); in assay [7], 0.248. Also, the z-score in assay [8] was -0.739 (inactive); in assay [9] it was -0.315 (inactive); in assay [10], -1.11. Further, the composite z-score in assay [2] is 0.52.

Take `C[C@@]1([C@@H](NS(=O)(=O)c2cccc3cccnc23)c2ccc(-c3ccccc3)cc2)C[C@H]1C1CCCCC1`: the z-score is -2.47 (inactive) in assay [1]; 0.668 (inactive) in assay [3]; 0.367 (inactive) in assay [4]; 1.39 (inactive) in assay [5]; 0.691 (inactive) in assay [6]; -0.79 in assay [7]. Further, the z-score was 0.168 (inactive) in assay [8], -0.61 (inactive) in assay [9] and -1.99 in [10]. The same compound gave a composite z-score in assay [2] of 1.31.

As for `COc1ccc(C(O)C2C=CC3C(=O)N(c4ccccc4)C(=O)C3N2Nc2ccccc2F)c2ccccc12` (stereo not given), the z-score was -0.462 (inactive) in assay [1]; 3.82 (inactive) in assay [3]; 1.71 (inactive) in [4]; 0.419 (inactive) in assay [5]; 1.05 (inactive) in assay [6]; -0.593 in [7]. The z-score is -0.232 (inactive) in assay [8], -1.7 (inactive) in [9] and -2.13 in assay [10]. The compound further registered a composite z-score in assay [2] of 1.16.

Take `COc1c(C)cc(-c2cc3c(c(CCc4ccccc4)n2)[Si](C(C)C)(C(C)C)O[C@H]3c2ccccc2)cc1C`: the z-score in [1] was -1.05 (inactive); in assay [3], 4.98 (inactive); in assay [4], 2.59 (inactive); in [5] it was 0.576 (inactive); in assay [6], 1.09 (inactive); in assay [7], -0.673. Also, the values for the z-score in assay [8], in assay [9] and in assay [10] were 0.283 (inactive), 1.11 (inactive) and 0.201, respectively. The same compound returned a composite z-score in [2] of -0.147.
